# Assay results taken from PubChem BioAssay (NCI).
# Several values for one entry are separate records, joined by “and”; a condition that tells them apart may be missing. Identical values can stand only once. About 83,000 compounds went through this panel and 20% of them were active in at least one assay; those are over-represented in the sample as a whole.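 The test compound was applied at a single concentration to cells in 96-well plates for 48 hours, and percent growth was recorded.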 Activity calls are given as the source filed them. The calls were made as follows: active = growth percent below 10; inactive = the rest. Where a SMILES comes first, the peptide text is derived from it.
# Columns and labels:
# Experiment in all cases: NCI-60 one-dose screen, 48 h (100 = growth as untreated, 0 = no growth, -100 = all killed)
# [1] = test system: NCI-H23 lung; conditions: 10 µM unless noted
# [2] = test system: NCI-H226 lung; conditions: 10 µM unless noted
# [3] = test system: NCI-H322M lung; conditions: 10 µM unless noted
# [4] = test system: HOP-62 NSCLC; conditions: 10 µM unless noted
# [5] = test system: NCI-H460 lung; conditions: 10 µM unless noted
# [6] = test system: HOP-92 NSCLC; conditions: 10 µM
# [7] = test system: NCI-H522 lung; conditions: 10 µM
# [8] = test system: A549/ATCC NSCLC; conditions: 10 µM unless noted
# [9] = test system: 786-0 renal; conditions: 10 µM unless noted
# [10] = test system: COLO 205 colon; conditions: 10 µM unless noted
SMILES,growth [1],growth [2],growth [3],growth [4],growth [5],growth [6],growth [7],growth [8],growth [9],growth [10]
CC1CCC2(C(=O)O)CCC3(C)C(=CCC4C5(C)CCC(O)C(C)(C)C5CCC43C)C2C1C (stereo not given),91.9% (inactive) and 88.2% (inactive),67.9% (inactive) and 98% (inactive),67.3% (inactive) and 92.7% (inactive),5.46% (active) and 102% (inactive),44.5% (inactive) and 89.9% (inactive),42.5% (inactive) and 65.8% (inactive),31.1% (inactive) and 84.1% (inactive),24% (inactive) and 75.4% (inactive),-31.3% (active) and 76.1% (inactive),78.5% (inactive) and 110% (inactive)
CC1(C)COC(=S)N1,101% (inactive),94.5% (inactive),101% (inactive),99.8% (inactive),113% (inactive),,85.2% (inactive),104% (inactive),99.7% (inactive),124% (inactive)
N#CC(C#N)N=Nc1cc(Cl)ccc1Cl,106% (inactive),104% (inactive),,104% (inactive),102% (inactive),,89.8% (inactive),98.4% (inactive),102% (inactive),110% (inactive)
OCC1OC(O)C(O)C(O)C1O (stereo not given),102% (inactive),113% (inactive),155% (inactive),98.9% (inactive),100% (inactive),85.9% (inactive),85.7% (inactive),108% (inactive),110% (inactive),108% (inactive)
CC1CCC2(OC1)OC1CC3C4CC=C5CC(O)CCC5(C)C4CCC3(C)C1C2C (stereo not given),104% (inactive),92.2% (inactive),113% (inactive),66.6% (inactive),103% (inactive),26.6% (inactive),103% (inactive),27.3% (inactive),,111% (inactive)
OCCN1CCCCCCC1,105% (inactive),93.8% (inactive),101% (inactive),99.5% (inactive),106% (inactive),68% (inactive),,99% (inactive),101% (inactive),104% (inactive)
CCCCOC(=O)/C=C\C(=O)NC(N)=O,85.7% (inactive),96.6% (inactive),96.4% (inactive),95.1% (inactive),101% (inactive),,-30.6% (active),95.8% (inactive),97.4% (inactive),87.7% (inactive)
O=[N+]([O-])c1cccc(SSc2cccc([N+](=O)[O-])c2)c1,98.8% (inactive),106% (inactive),116% (inactive),89.8% (inactive),109% (inactive),,96.8% (inactive),100% (inactive),103% (inactive),82.1% (inactive)
CCN(CCNS(C)(=O)=O)c1ccc(N)c(C)c1,99.2% (inactive) and 85.9% (inactive),92.9% (inactive) and 82.7% (inactive),95.1% (inactive) and 120% (inactive),106% (inactive) and 111% (inactive),107% (inactive) and 99.7% (inactive),84.4% (inactive),-70.5% (active),109% (inactive),89% (inactive) and 95.7% (inactive),69.6% (inactive) and 107% (inactive)
C#CCOC(=O)Nc1ccccc1,98.9% (inactive),108% (inactive),106% (inactive),113% (inactive),103% (inactive),102% (inactive),101% (inactive),97.4% (inactive),94.7% (inactive),106% (inactive)
COc1ccc(N/C=C/C2=[N+](C)c3ccccc3C2(C)C)c(OC)c1,79.8% (inactive),83% (inactive),102% (inactive),92.7% (inactive),96.3% (inactive),69.5% (inactive),89.9% (inactive),92.9% (inactive),88.9% (inactive),99.5% (inactive)
CC(=O)OC(C)C(=O)NCC(C)O (stereo not given),100% (inactive),,90.7% (inactive),100% (inactive),98.2% (inactive),98% (inactive),109% (inactive),108% (inactive),94.9% (inactive),107% (inactive)
CN(C)CC1CCCCCC(CN(C)C)C1=O (stereo not given),97.2% (inactive),91.4% (inactive),116% (inactive),113% (inactive),106% (inactive),73.2% (inactive),-42.8% (active),106% (inactive),89.6% (inactive),-80.9% (active)
Cc1ccc(S(=O)(=O)c2ccccc2)cc1,54.5% (inactive),85.6% (inactive),57.1% (inactive),44.2% (inactive),20.7% (inactive),58.7% (inactive),,41.7% (inactive),,18.4% (inactive)
CC(C)C(C)(C)c1ccc(O)cc1,103% (inactive),99.3% (inactive),102% (inactive),104% (inactive),104% (inactive),,99.7% (inactive),102% (inactive),,108% (inactive)
CC1=C/C(O)CC(=O)Cc2nc(co2)C(=O)N2CCC=C2C(=O)OC(C(C)C)C(C)/C=C\C(=O)NC/C=C\1 (stereo not given),78.7% (inactive),82.9% (inactive),102% (inactive),,102% (inactive),88.7% (inactive),21.8% (inactive),83% (inactive),2.53% (active),74.3% (inactive)
NC(=O)NCCCC(N)C(=O)O (stereo not given),103% (inactive),98.2% (inactive),88.6% (inactive),98.4% (inactive),108% (inactive),,,104% (inactive),101% (inactive),106% (inactive)

SMILES,growth [1],growth [2],growth [3],growth [4],growth [5],growth [6],growth [7],growth [8],growth [9],growth [10]
Oc1ccc(Cc2ccccc2Cl)c(O)c1,89.5% (inactive),,86.5% (inactive),91.9% (inactive),101% (inactive),89.4% (inactive),94.7% (inactive),98.8% (inactive),102% (inactive),106% (inactive)
OC1COC(OCc2ccccc2)C(O)C1O (stereo not given),106% (inactive),98.1% (inactive),90.6% (inactive),101% (inactive),106% (inactive),,,,105% (inactive),115% (inactive)
NC1CCC(C(=O)O)CC1 (stereo not given),111% (inactive) and 108% (inactive),104% (inactive) and 99.6% (inactive),117% (inactive) and 105% (inactive),100% (inactive) and 91.2% (inactive),98.9% (inactive) and 104% (inactive),83.3% (inactive) and 91.7% (inactive),97.4% (inactive) and 96% (inactive),107% (inactive) and 108% (inactive),102% (inactive) and 103% (inactive),105% (inactive) and 107% (inactive)
ClCCOCCOc1ccc(C2CCCCC2)cc1,113% (inactive),92.4% (inactive),121% (inactive),92.3% (inactive),106% (inactive),87.9% (inactive),93.8% (inactive),86.6% (inactive),88.8% (inactive),111% (inactive)
c1ccc(-c2nc3ccccc3s2)cc1,88.2% (inactive),,81.1% (inactive),76.3% (inactive),97.5% (inactive),82.4% (inactive),,105% (inactive),105% (inactive),110% (inactive)
Nc1ncnc2c1ncn2C1OC(COP(=O)(O)O)C(O)C1O (stereo not given),110% (inactive),113% (inactive),,115% (inactive),,103% (inactive),114% (inactive),114% (inactive),105% (inactive),130% (inactive)
NN1CCOC(c2ccccc2)C1 (stereo not given),104% (inactive),99.4% (inactive),97.7% (inactive),99.6% (inactive),115% (inactive),,125% (inactive),104% (inactive),103% (inactive),107% (inactive)
O=C(O)/C=C\C(=O)Nc1cccc2ccccc12,106% (inactive) and 91.4% (inactive),90.6% (inactive) and 107% (inactive),105% (inactive) and 117% (inactive),96% (inactive) and 104% (inactive),101% (inactive) and 111% (inactive),115% (inactive),79.3% (inactive) and 100% (inactive),99.9% (inactive) and 105% (inactive),113% (inactive) and 111% (inactive),95.4% (inactive) and 108% (inactive)
COc1ccc2cc1Oc1ccc(cc1)C[C@H]1c3cc(c(OC)cc3CCN1C)Oc1c(OC)c(OC)cc3c1[C@H](C2)N(C)CC3,92.7% (inactive),113% (inactive),52.6% (inactive),17.7% (inactive),44.9% (inactive),,1.42% (active),39.6% (inactive),46.3% (inactive),44.8% (inactive)
COc1ccc(Nc2ccc3ccccc3c2)cc1,81.5% (inactive),81% (inactive),,67.9% (inactive),94.1% (inactive),,,,84.3% (inactive),94% (inactive)
CCCCCCCCCCNC(=O)CI,-48.8% (active),76.7% (inactive),96.8% (inactive),-20.8% (active),101% (inactive),-79% (active),,95.1% (inactive),-81.2% (active),-20% (active)
NC(Cc1ccccc1)C(=O)NC(Cc1ccccc1)C(=O)O (stereo not drawn) (H-Phe-Phe-OH; configuration not given here),97.1% (inactive) and 105% (inactive),95.6% (inactive) and 93% (inactive),94.6% (inactive) and 100% (inactive),91.1% (inactive) and 100% (inactive),104% (inactive),97.6% (inactive),87.3% (inactive) and 99.4% (inactive),90.2% (inactive) and 101% (inactive),111% (inactive) and 104% (inactive),107% (inactive) and 110% (inactive)
CC(=O)NCC(=O)c1ccc([N+](=O)[O-])cc1,95% (inactive),98% (inactive),103% (inactive),95.8% (inactive),104% (inactive),108% (inactive),109% (inactive),101% (inactive),103% (inactive),105% (inactive)
Fc1ccc([I+]c2ccc(F)cc2)cc1,53.7% (inactive),71.8% (inactive),76.1% (inactive),78.7% (inactive),86.1% (inactive),67.8% (inactive),68.8% (inactive),80.9% (inactive),,62.2% (inactive)
CC[C@H](CC[C@@H](C)[C@H]1CC[C@H]2[C@@H]3CC=C4C[C@@H](O)CC[C@]4(C)[C@H]3CC[C@]12C)C(C)C,5.59% (active) and 96.6% (inactive),99.6% (inactive) and 101% (inactive),92.6% (inactive) and 103% (inactive),108% (inactive) and 101% (inactive),105% (inactive) and 107% (inactive),83.5% (inactive),18.7% (inactive) and 97% (inactive),102% (inactive),95.3% (inactive) and 106% (inactive),103% (inactive) and 107% (inactive)
Cl,97.5% (inactive),105% (inactive),,,107% (inactive),,,103% (inactive),104% (inactive),115% (inactive)
